MIN6 prolif = inducers of MIN6 beta-cell proliferation, primary screen, ATP luminescence, uHTS. MIN6 cells proliferation, ATPlite luminescence, 48 h; cells starved in 0.2% serum; 100% = growth in 10% serum. proliferation, % at 10 µM. actives 0.29% (n = 330,000). AID 2380, 2010;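 active = compounds whose signal lies at least 3.5 SD above the mean of all wells on their plate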;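 note: 0% = DMSO-treated cells in low-serum medium and 100% = 10% serum control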
PfM18AAP inh-1 = PfM18AAP inhibitors, malaria aminopeptidase, primary screen, biochemical, QFRET, recombinant enzyme; H-Glu-NHMec fluorogenic cleavage; inhibition, % at 7.35 µM; actives 1.2% (n = 290,000);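 active = inhibition above the campaign mean inhibition over all tested compounds plus 3 SD, cut at about 28% in these data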;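 note: 0% = plate median of test compound wells and 100% = 2 mM ZnCl2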
GASC-1 inh = inhibitors of GASC-1 histone demethylase, primary screen, biochemical, fluorescence, DELFIA europium | Lysine-specific demethylase 4C (Homo sapiens), Q9H3R0 | GST-JMJD2C(1-420) H3K9me3 demethylation | inhibition, % at 2.35 µM | actives 0.069% (n = 330,000);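 active = more than half of a compound's replicate wells show inhibition beyond 50%, single wells judged on their own value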;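 note: signal counts dimethyl H3K9 product captured on neutravidin plate; 0% = median of DMSO wells and 100% = 0.3 times that DMSO median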
SMARCA2 activ = SMARCA2 (BRM) function activators, primary screen, cell-based, luminescence, high throughput | MG213 cells, MMTV-luciferase reporter, dexamethasone, overnight | activation, % at 9.1 µM | actives 1% (n = 370,000) | AID 652017, 2013; in the data active = activation above about 7.8%;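 note: 0% = vehicle wells and 100% = reference activator wells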
ALR inh = inhibitors of human ALR sulfhydryl oxidase, primary screen, biochemical, H2O2 detection, HRP-luminol luminescence, single point | FAD-linked sulfhydryl oxidase ALR (Homo sapiens), P55789 | purified ALR, DTT oxidation | inhibition, % (test concentration not listed) | actives 3.8% (n = 290,000) | AID 485317, 2010;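 active = mean replicate inhibition above about 79%, with every replicate also reaching it, limit read from the data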
Target sequence (P55789 whole entry, looked up): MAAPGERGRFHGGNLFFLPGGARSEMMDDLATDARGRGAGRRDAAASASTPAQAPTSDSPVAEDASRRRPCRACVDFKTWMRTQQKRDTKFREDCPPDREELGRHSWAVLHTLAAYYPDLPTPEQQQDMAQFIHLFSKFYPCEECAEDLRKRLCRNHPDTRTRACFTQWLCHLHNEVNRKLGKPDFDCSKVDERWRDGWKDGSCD
Exocytosis inh = LAMP-1 surface exposure blockers, TALL-104 cells – cell-based, flow cytometry, MLPCN library, primary screen. TALL-104 LAMP-1 surface exposure; cells stimulated with thapsigargin and PMA. AID 651702, 2012. actives 0.66% (n = 360,000). inhibition, % at 10 µM;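 active = inhibition above about 55%, limit read from the data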
PfM18AAP inh-2 = PfM18AAP inhibitors, malaria aminopeptidase, confirmation, biochemical, QFRET, recombinant enzyme, triplicate; shares compounds with PfM18AAP inh-1; H-Glu-NHMec fluorogenic cleavage; inhibition, % at 7.35 µM; actives 28% (n = 2,400);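 active = mean inhibition over replicate wells above the hit cutoff set for the earlier primary screen, cut at about 29% in these data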;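 note: 0% = median of test compound wells and 100% = 2 mM ZnCl2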
CTSL1 confirm = cathepsin L1 inhibitors, retest, confirmation, counter-screen for PFM18AAP inhibitor project, biochemical, QFRET, triplicate; AID 2178, 2009; inhibition, % at 5.96 µM; purified cathepsin L1, Z-Leu-Arg-MCA fluorescence; shares compounds with PfM18AAP inh-1; 2,400 tested, under 10 active;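 active = average inhibition across replicates above the hit cutoff set in the earlier primary screen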;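 note: 0% = median of test compound wells and 100% = Z-Phe-Ala-diazomethylketone 1 µM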
Target sequence (P07711 whole entry, looked up): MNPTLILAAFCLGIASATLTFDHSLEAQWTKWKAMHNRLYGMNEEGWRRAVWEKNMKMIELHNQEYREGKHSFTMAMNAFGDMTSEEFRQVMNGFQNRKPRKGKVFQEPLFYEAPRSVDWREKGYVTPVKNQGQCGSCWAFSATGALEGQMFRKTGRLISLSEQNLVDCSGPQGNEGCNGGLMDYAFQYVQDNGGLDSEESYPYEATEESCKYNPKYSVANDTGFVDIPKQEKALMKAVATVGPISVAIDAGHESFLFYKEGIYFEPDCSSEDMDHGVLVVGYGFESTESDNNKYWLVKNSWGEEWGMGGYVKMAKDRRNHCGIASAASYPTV
Active calls of the source: *; / = no result shown. Only some compounds are listed: those with a hit (about 5.4% of all), similar ones and a draw of the others.

SMILES	MIN6 prolif	PfM18AAP inh-1	GASC-1 inh	SMARCA2 activ	ALR inh	Exocytosis inh	PfM18AAP inh-2	CTSL1 confirm
Cc1cc(C)cc(NC(=O)OC2CCC23CCCCC3)c1 (configuration not stated)	/	/	/	-3	/	/	/	/
Cc1nnc(SCC(=O)Nc2ccc(F)cc2)n(N)c1=O	-5	-6	-7	0	-30	4	/	/
CN(C)c1ncnc2c1ncn2[C@H]1CN(C2CCCC2)C[C@@H](CO)O1	/	/	/	-6	/	29	/	/
COc1ccc(C(=O)Nc2cccc(/C(C)=N/NC(=O)c3ccc([N+](=O)[O-])c(C)c3)c2)cc1OC	0	-26	-23	-1	-4	3	/	/
COC(=O)c1cc(Cl)ccc1NCC(N)c1ccccc1 (configuration not stated)	/	/	/	-1	/	5	/	/
O=[N+]([O-])c1cc(Br)c(O)c(/C=N/Nc2nnnn2-c2cccc3ccccc23)c1	-6	38*	-2	-2	15	4	-5	-7
Cc1ccc(CCNC(=O)C2CCC(=O)N2Cc2ccc(F)cc2)cc1 (configuration not stated)	-3	-13	-3	-2	-5	20	/	/
Cc1csc(/C(=N/OC(=O)c2ccco2)C(N)=O)n1	0	51*	1	-6	97*	-6	9	-5
CCCOc1ccc(/C=C2\SC(=S)N(CC3CCCO3)C2=O)cc1 (configuration not stated)	-1	1	-1	-1	-11	6	/	/
CC(C)(C)c1ccc(S(=O)(=O)N2CCCC(C(=O)NCCN3CCC(Cc4ccccc4)CC3)C2)cc1 (configuration not stated)	/	/	/	-8	/	/	/	/
Cc1ccc(NC(=O)Nc2nnc([C@H]3C[C@H](O)[C@@H](CO)O3)s2)cc1	/	/	/	-3	/	3	/	/
COc1ccc(CN2CN3Cc4ccccc4C3CS2(=O)=O)cc1 (configuration not stated)	/	/	/	-4	/	/	/	/
O=S1(=O)N[C@@H](Cc2ccccc2)COc2cccc(N3CCC[C@H]3CO)c21	/	/	/	-1	/	2	/	/
CN1C(=O)[C@@]2(C3=C(CCCC3=O)OC3=C2C(=O)OC2(CCCCC2)C3)c2ccccc21	/	/	/	-1	/	/	/	/
N#CCC(=O)N/N=C/c1ccc(Sc2nc3ccccc3s2)o1	-6	41*	34	4	13	0	-51	-7
COC(=O)C1=C(C)N(Cc2ccccc2)C(=S)NC1c1cccc(Br)c1 (configuration not stated)	/	/	/	1	/	/	/	/
Cc1nn(C)c(Sc2ccccc2N)c1[N+](=O)[O-]	-5	39*	-6	2	98*	42	-13	0
O=C(CSc1ccccc1)N1CCc2ccccc21	-2	-3	-5	7	-11	-2	/	/
NC(=O)c1c(NC(=O)C2CC=CCC2C(=O)O)sc2c1CCCCC2 (configuration not stated)	1	40*	9	1	9	-1	-19	-2
COC(=O)C1C(O)=C(C=NCC(C)N=CC2=C(O)C(C(=O)OC)C(C)(C)CC2=O)C(=O)CC1(C)C (configuration not stated)	2	47*	18	-1	-8	7	21	-1
O=S1(=O)c2c(cccc2N2CCC[C@@H]2CO)O[C@H]2CCN1C2	/	/	/	-2	/	/	/	/
O=C(O)CC(Sc1ccc(Cl)cc1)C(=O)Nc1ccccc1 (configuration not stated)	/	/	/	-4	/	/	/	/
O=C(O)c1ccc(N2C(=O)CC(N3CCN(c4ccc(Cl)cc4)CC3)C2=O)cc1 (configuration not stated)	-3	-8	-19	-1	23	5	/	/
COC(=O)C(C(=O)OC)C1OC23CN(S(=O)(=O)c4ccc(C)cc4)C=CC2(C)C3c2ccccc21 (configuration not stated)	/	/	/	-4	/	/	/	/
C=CCn1c(Cc2cccs2)nnc1SCC(=O)Nc1ccc2c(c1)OCO2	/	/	/	-2	/	/	/	/
SMILES	MIN6 prolif	PfM18AAP inh-1	GASC-1 inh	SMARCA2 activ	ALR inh	Exocytosis inh	PfM18AAP inh-2	CTSL1 confirm
Cc1cc(O)c(Oc2cc(C)cc(O)c2O)c(O)c1	-6	50*	-1	-1	/	4	36*	-3
O=c1cc(CN2CCN(c3ccccc3O)CC2)nc2sccn12	-2	35*	8	0	99*	-2	-13	-1
Cc1cc(C)c(-c2cc(C(=O)Nc3c(C)n(C)n(-c4ccccc4)c3=O)[nH]n2)c(O)c1	-3	41*	-7	0	50	-1	-17	4
N#Cc1c(/N=C/c2ccco2)sc2c1CCCCC2	0	35*	-2	0	/	4	-31	2
Nc1ccc([N+](=O)[O-])cc1C(=O)NNC(=O)c1ccco1	-3	33*	6	-3	3	0	14	3
Cc1cc(C)c2c(N)c(C(=O)NNC(=O)c3ccccc3)sc2n1	-1	44*	2	8	21	-7	12	-1
CC1CCCN(CCCNS(=O)(=O)c2cc3c(cc2Br)CCN3C(=O)C2CC2)C1 (configuration not stated)	/	/	/	1	/	/	/	/
COc1ccc(/C=N/Nc2nc3ccccc3o2)cc1O	-3	50*	-5	-1	99*	-4	-33	5
COc1ccc(C(=O)OCC(=O)c2ccc(CNC(C)=O)s2)cc1	-3	/	-4	-1	-4	-7	/	/
NN1C(=O)/C(=C\c2ccco2)SC1=S	1	34*	-13	0	54	2	-20	-1
CC(=O)Nc1ccc(NC(=O)CSc2nc(=O)n(CCCN3CCOCC3)c3c2CCC3)cc1	/	/	/	1	/	-11	/	/
CCc1cccc(CC)c1NC(=S)NCCc1ccc(O)c(O)c1	-6	65*	-4	-5	69	-1	40*	-9
COc1cccc(C(=O)/C=C/Nc2cc(C)ccc2O)c1	-5	68*	5	5	/	2	-24	3
CCCCC(=O)NNC(=S)NC(=O)c1ccc(C)cc1	-2	46*	-23	-1	99*	4	-28	1
O=C(CSc1nc2ccccc2s1)Nn1cnnc1	2	69*	-2	1	99*	0	57*	3
CCOC(=O)c1ccc(CC(=O)c2ccc(O)c(O)c2O)o1	-5	48*	-7	-4	/	1	0	0

Bioassay records as filed in PubChem BioAssay.
